High-throughput results: PubChem BioAssay, National Center for Advancing Translational Sciences (NCATS)
NS1 inh = qHTS Assay for Inhibitors of Influenza NS1 Protein Function; Potency, µM (doses to about 46.1 µM), for inactives: at the top dose activity, positive = more growth; 270,000 compounds, 0.4% hits; calls by dose curve; note: potency is the fitted concentration of half-maximal effect; actives are rising curves; nearly all actives have a fitted effect of over 50% in size
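Growth recovery, yeast-based: influenza A NS1 expressed in S. cerevisiae causes slow growth, and suppressors are detected by OD600. The parent strain without NS1 is used as positive control.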
Pf growth 96h = Primary qHTS for delayed death inhibitors of the malarial parasite plastid, 96 hour incubation; P. falciparum luciferase reporter growth, 96 h; Potency, µM (series often up to 28.7 µM), for the others: at the top dose activity change, negative = inhibition, most hits filed as inhibitors; 320,000 compounds, 6.9% hits; AID 504834, 2011; note: potency is the fitted concentration of half-maximal effect; % is set by controls: 0 for no effect and ±100 for the full control effect
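Delayed-death screen, second-generation endpoint: infected erythrocytes, 2% hematocrit, 0.05% parasitemia final; 96 hours at 37 C, 5% CO2; luciferase detection reagent; luminescence decrease equals reduced growth.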
Pf growth 48h = Primary qHTS for delayed death inhibitors of the malarial parasite plastid, 48 hour incubation | P. falciparum luciferase growth in erythrocytes, 48 h | Potency, µM (titrated, usually from 28.7 µM), without a hit: top-dose activity change, negative = inhibition, actives largely listed as inhibitors | 310,000 compounds, 5.9% hits | AID 504832, 2011; note: potency is the fitted concentration of half-maximal effect; % is set by controls: 0 for no effect and ±100 for the full control effect
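Erythrocytes infected with P. falciparum carrying an integrated firefly luciferase reporter (2% hematocrit, 0.1% parasitemia final) were exposed to compounds in RPMI 1640 with 0.5% Albumax at 37 C, 5% CO2. Growth inhibition was scored as reduced luminescence.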
Shiga toxin inh = A qHTS for Small Molecule Inhibitors of Shiga Toxin; Vero cells, Shiga toxin protein synthesis inhibition reporter; inhibition, % at 38.7 µM; 290,000 compounds, 9.2% hits; AID 2315, 2010; in the data active = inhibition mostly above about 28%, no sharp cut-off; inactive = mostly below about 43%; note: 0% is about no effect
Cycloheximide cs = Cycloheximide Counterscreen for Small Molecule Inhibitors of Shiga Toxin; max response, %; cell reporter, cycloheximide protein synthesis inhibition counterscreen; 300,000 compounds, 12% hits; in the data active = max response mostly above about 13%, no sharp cut-off; inactive = mostly below about 14%; note: read at 38.3 µM for the half of the compounds with a filed dose; 0% is about no effect
The depositor's hits bear a star; i = inactive; ? = inconclusive; . = not tested or not shown; [ ] = another dose, or the depositor's remark. This is a sample that favours compounds with a hit; in the whole collection about 21% have one here. Unless noted, calls come from the whole dose curve; as a rule, active = well fitted inhibition curve with a large enough effect; inconclusive = small, poorly fitted or top-dose-only effect, or another doubt; inactive = no such curve, though single readings can be large or run the other way.

SMILES | NS1 inh | Pf growth 96h | Pf growth 48h | Shiga toxin inh | Cycloheximide cs
COc1ccccc1-c1cc(N)n[nH]1 | ? | 33% | . | -2 | -2
O=C(CCN1CCN(S(=O)(=O)c2ccc(F)cc2)CC1)Nc1ccccc1F | -17% | -5% | 6% | -2 | -2
c1ccc(Nc2cccc(Nc3ccccc3)c2)cc1 | -2% | ? | 10% | 78* | 44*
Cc1cccc(Cc2nnc(CCC(=O)N(C)C3CCOC3)o2)c1 (stereo unspecified) | 0% | ? | -15% | 71* | 27*
O=C(N/N=C1/CC2C=CCC12)c1ccco1 (stereo unspecified) | 7% | 61% | 18% | 81* | 72*
CC(=O)c1ccc(/C=C/c2nc3ccccc3n2C)o1 | -4% | 200% | 159% | 61* | 38*
COc1ccc(N2CCN(c3nc(NCCc4ccc(OC)c(OC)c4)nc(OC)n3)CC2)cc1 | -37% | . | ? | -13 | -2
CCCCOc1ccc(-c2cc(C(F)(F)F)c(C#N)c(SCC(=O)O)n2)cc1 | . | 33% | 3% | -12 | 5
O=C(Nc1ccc(Cl)cc1)ON=C1CCCC1 | -43% | ? | 12µM* | 56* | 40*
O=C(CCCn1c(=O)[nH]c2cc(Cl)ccc2c1=O)NC1CCCCCCC1 | -4% | ? | 14% | -8 | -1
Cc1ccc(C(=O)N2CC(=O)Nc3ccc(F)cc3C2c2ccccc2)cc1 (stereo unspecified) | 0% | ? | ? | 1 | -4
O=C(NC1CCCCC1)C1CCCN(c2nnnn2-c2ccccc2)C1 (stereo unspecified) | -11% | ? | -15% | -20 | 1
Cc1cccc(CCNCc2cc3ccc(C)cc3[nH]c2=O)c1 | 3% | -17% | -9% | -8 | -3
CCCNC(=O)CN1C(=O)NC(c2ccccc2)(c2ccccc2)C1=O | 1% | 13% | 11% | -10 | -5
Cc1ccccc1C(=O)NC1CCCCCCC1 | 0% | 153% | 162% | 39* | 34*
CCCC(c1nnnn1C(C)(C)CC)N(CCCO)Cc1cc2cc(C)cc(C)c2[nH]c1=O (stereo unspecified) | -4% | ? | ? | -8 | -1
CCN(CC)S(=O)(=O)c1ccc(NCCc2ccccn2)nc1 | 11% | 12% | -7% | 21 | 7
Cc1cc(Cl)c(S(=O)(=O)Nc2ccc3c(c2)OCCO3)cc1OCC(=O)NC1CCCCC1 | 2% | ? | . | -2 | 19
COc1ccc(CNC(=O)C2CCCN2C)cc1OC (stereo unspecified) | -2% | 28% | -14% | 27 | -1
Cc1[nH]c2ccccc2c1/C=C/c1nc2ccccc2c(=O)n1CCO | -10% | 11%[1.15 µM] | 9.3µM* | 49* | 25*
CCCCCCCCCCN1CCOCCOCCN(CCCCCCCCCC)CCOCCOCC1 | . | . | . | -2 | -2
COc1ccccc1N1CCN(S(=O)(=O)c2ccc(-n3cnnn3)c(C)c2)CC1 | 6% | 1.7µM* | -4% | -7 | -1
COc1cccc(-c2nc3c(c(SCC(=O)N4CCOCC4)n2)Cc2c(CO)cnc(C)c2O3)c1 | 5% | 13µM* | ? | 27 | 0
COc1ccc(Oc2cccc(Cl)c2CNC(=O)CCC(=O)O)cc1 | 5% | 4% | 10% | -5 | -2
C#CCOCCOCCOCCNc1nc(N2CCN(C(=O)CCCCCCCCCCNC(=O)[C@@H](CCC(=O)O)n3cc(CCCCCN)nn3)CC2)nc(N2CCN(C(=O)CCCCCCCCCCNC(=O)[C@H](CCCCN)n3cc(C[C@@H](C)CC)nn3)CC2)n1 | . | ? | 5.9µM* | . | .
SMILES | NS1 inh | Pf growth 96h | Pf growth 48h | Shiga toxin inh | Cycloheximide cs
CCO[C@H]1OC(C(=O)NC2CC2)=C[C@@H](c2c[nH]c3ccccc23)[C@@H]1CCCO | 3% | 16% | 50% | -6 | -2
CC12CCC(=O)N1C(C(=O)NNC(=O)COc1cccc(C(F)(F)F)c1)CS2 (stereo unspecified) | . | -3% | -2% | . | .
CCOC(=O)c1cccc(NC(=O)N2CCOCC2)c1 | -1% | -23% | 17% | -11 | 4
CCCN1Cc2cccc(C(=O)Nc3ccc4c(c3)OCCO4)c2C1=O | -94% | -3% | . | 59 | 19*
CC1CCc2c(sc(NC(=O)c3ccc(Cn4cc([N+](=O)[O-])cn4)o3)c2C#N)C1 (stereo unspecified) | 5% | 0% | 33% | -17 | 2
CCN(C(=O)CSc1nnc(-c2cccs2)o1)C1CCS(=O)(=O)C1 (stereo unspecified) | 17% | 13% | -19% | -5 | 7
CCC(C)c1ccc(NC(=O)c2cccnc2)cc1 (stereo unspecified) | -2% | 5% | -27% | 59* | 43*
COc1ccc(-c2nc3ccccc3o2)cc1NC(=O)COc1ccc(C(C)(C)C)cc1 | . | . | . | 31 | 13
COc1ccc(-n2cc(-c3ccccc3)[n+]3c2CCCCC3)cc1 | . | 0.93µM* | 1µM* | -7 | -2
O=C(CN1CCN(C(=O)C2CCCO2)CC1)Nc1cc(C(F)(F)F)ccc1Cl (stereo unspecified) | -4% | 6% | ? | 19 | -4
CCCn1c(CN2CCN(C(=O)OCC)CC2)nc2c1c(=O)n(C)c(=O)n2C | -93% | 5% | 52% | -4 | 9
CCOc1ccc(/C(O)=C2/C(=O)C(=O)N(CCCn3ccnc3)C2c2cccs2)cc1Cl (stereo unspecified) | -4% | ? | -11% | 63* | 47*
O=c1c2ccccc2[nH]c(=S)n1CCc1ccccc1 | -8% | -10% | 16% | 69* | 33*
Cc1cccc[n+]1CC(=O)Nc1cccc([N+](=O)[O-])c1 | -2% | 33% | ? | -8 | -2
Cc1ncc([N+](=O)[O-])n1CCOC(=O)NC(Nc1ccc(F)cc1)C(Cl)(Cl)Cl (stereo unspecified) | -1% | 6.6µM* | 8.3µM* | -4 | -3
O=C(c1ccc(-c2cccc(Cl)c2Cl)o1)N1CCOCC1 | -5% | -29%[5.75 µM] | 75% | 133* | 37*
C=CCSc1nnc(-c2ccccc2N=Cc2c(C)[nH]n(-c3ccccc3)c2=O)c(=O)[nH]1 | -72% | 1% | . | 56 | 23*
CC(C)(CC(=O)O)CC(=O)Nc1ccc2c(c1)ncn2CCc1ccccc1 | 7% | ? | -8% | 0 | 2
Cn1cnc2cc(NC(=O)COc3ccccc3)ccc21 | 11% | -1% | 79% | 76* | 38*
COc1ccc(OC)c(C(=O)CSc2nccc(-c3ccc(Br)cc3)n2)c1 | 1% | ? | 12µM* | 13 | -3
COc1cccc(CNc2ccc3c(c2)ncn3C)c1OC | 8% | -10% | ? | 23 | 19*
COc1ccc(CCn2c(C)ccc2C)cc1OC | 10% | 8.3µM* | 5.2µM* | 10 | -3
CC1S/C(=N\N=C\c2cccc([N+](=O)[O-])c2)N(C(C)(C)C)C1=O (stereo unspecified) | -9% | -2% | ? | 19 | -2
CCCCCCSc1cccc(-c2nc3cc(C)ccn3c2NC2CCCCC2)c1 | . | ? | 9.3µM* | . | .
CCN(CC(=O)NCc1cccs1)C(=O)/C=C/c1ccc(OC)c(OC)c1 | . | 4% | -9% | . | .
CN(C)c1ccc(-c2c(C3C4C=CCCC4(C)C(=O)N3Cc3ccccc3)ccc3ccccc23)cc1 (stereo unspecified) | . | . | . | 13 | 14
COc1cccc2cc(C(=O)N3CCN(c4ncccn4)CC3)c(=O)oc12 | 3% | . | 8% | 15 | 14*
COC(=O)C1=C(Nc2ccccc2NC(=O)CCCC(=O)O)CSC1 | 3% | 20% | 21% | 29 | 14*
COc1ccc(C(=O)NC2CCc3ccccc32)cc1OC1CCN(C(C)=O)CC1 (stereo unspecified) | 10% | 13µM* | ? | -18 | -3
COc1ccc(C(=O)NCC(=O)OCc2ccc(F)cc2)cc1 | . | 52% | 10%[5.75 µM] | -2 | -3
